# Source: PubChem BioAssay (EPA / NIEHS)
# “And” between values parts separate entries of the source, which are not always exact repeats. Equal values may be shown once. The source made the active and inactive calls. The calls were made as follows: active = hit-call score of the fitted dose curve at least 0.9, where 1 is the maximum; inactive = score below 0.9.
# How the values were obtained:
# [1] = CEETOX_H295R_PROG: CeeTox H295R High-throughput Steroidogenesis Assay for Progesterone (PROG) (AID 2283442); settings: actives raise or lower the signal;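 as to AC50: human H295R adrenal cells primed with 10 µM forskolin before dosing; progesterone secreted into medium by H295R cells measured by HPLC-MS/MS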
# In short: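 Adrenal H295R line, forskolin-stimulated (10 uM, 48 h) before dosing. 48 h exposure, 0.1% DMSO vehicle. Secreted progesterone by reverse-phase HPLC with ESI+ MS/MS quantification; DMSO-normalised bidirectional curve fit.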
# [2] = read-out: Tumor necrosis factor receptor superfamily member 6 (Homo sapiens) (UniProt P25445); assay: LTEA_HepaRG_FAS: Life Technologies and Expression Analysis (LTEA) Assay for Fas cell surface death receptor (FAS) using HepaRG (AID 2283447); settings: mRNA level, 48 h; actives raise or lower the signal
# In short: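 Differentiated HepaRG cells in serum-free induction medium were exposed 48 h to 8 half-log concentrations up to 100 uM in 0.5% DMSO, in duplicate. FAS mRNA was measured by qRT-PCR normalised to ACTB, GAPDH and POLR2A; bidirectional fit versus DMSO.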
# [3] = read-out: Fatty acid synthase (Homo sapiens) (UniProt P49327); assay: LTEA_HepaRG_FASN: Life Technologies and Expression Analysis (LTEA) Assay for Fatty Acid Synthase (FASN) using HepaRG (AID 2283448); settings: mRNA level, 48 h; actives raise or lower the signal;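 as to AC50: differentiated human HepaRG liver cells in serum-free induction medium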
# In short: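 Transcript-level assay: HepaRG liver cells are treated for 48 h across an eight-point range topping at 100 uM, and FASN mRNA, normalized to three housekeeping genes, is compared with DMSO controls in both directions.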
# [4] = read-out: Cyclin D2 (CCND2), CCND2 (gene 894); assay: LTEA_HepaRG_CCND2: Life Technologies and Expression Analysis (LTEA) Assay for Cyclin D2 (CCND2) using HepaRG (AID 2283449); settings: mRNA level, 48 h; actives raise or lower the signal;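 also: CCND2 transcript measured by TaqMan qRT-PCR and normalised to three housekeeping genes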
# In short: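 Chemicals in 0.5% DMSO, eight half-log concentrations from 100 uM top, were applied in duplicate for 48 h to human HepaRG cells in serum-free induction medium. CCND2 mRNA by TaqMan qRT-PCR, normalised to ACTB/GAPDH/POLR2A; bidirectional fit versus DMSO.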
# [5] = read-out: Cyclin Dependent Kinase Inhibitor 1A (CDKN1A), CDKN1A (gene 1026); assay: LTEA_HepaRG_CDKN1A: Life Technologies and Expression Analysis (LTEA) Assay for Cyclin Dependent Kinase Inhibitor 1A (CDKN1A) using HepaRG (AID 2283450); settings: mRNA level, 48 h; actives raise or lower the signal
# In short: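 Cryopreserved HepaRG cells were plated and cultured 48 h, then switched to serum-free induction medium. Chemicals (eight half-log concentrations, top 100 uM, 0.5% DMSO) were applied for 48 h. Lysates underwent qRT-PCR for CDKN1A with housekeeping normalization.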
# [6] = read-out: Cyclin D1 (CCND1), CCND1 (gene 595); assay: LTEA_HepaRG_CCND1: Life Technologies and Expression Analysis (LTEA) Assay for Cyclin D1 (CCND1) using HepaRG (AID 2283451); settings: mRNA level, 48 h; actives raise or lower the signal;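 as to AC50: differentiated human HepaRG liver cells in serum-free induction medium; TaqMan qRT-PCR transcript level normalised to ACTB GAPDH and POLR2A housekeeping genes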
# In short: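 Human liver HepaRG line; 48 h dosing, 8 conc. ≤100 uM, 0.5% DMSO; TaqMan qRT-PCR mRNA, 3 housekeeping genes; bidirectional curve fit vs DMSO.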
# [7] = read-out: catalase (CAT), CAT (gene 847); assay: LTEA_HepaRG_CAT: Life Technologies and Expression Analysis (LTEA) Assay for catalase (CAT) using HepaRG (AID 2283452); settings: mRNA level, 48 h; actives raise or lower the signal;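 as to AC50: TaqMan qRT-PCR signal normalized to ACTB GAPDH and POLR2A housekeeping genes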
# In short: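 HepaRG cells in serum-free induction medium, 0.5% DMSO vehicle, exposed 48 h in duplicate over 8 half-log concentrations from 100 uM. CAT mRNA measured by qRT-PCR, normalized to ACTB, GAPDH, POLR2A; bidirectional fit versus DMSO.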
# [8] = read-out: flavin-containing dimethylaniline monooxygenases 3 (FMO3), FMO3 (gene 2328); assay: LTEA_HepaRG_FMO3: Life Technologies and Expression Analysis (LTEA) Assay for flavin-containing dimethylaniline monooxygenases 3 (FMO3) using HepaRG (AID 2283453); settings: mRNA level, 48 h; actives raise or lower the signal;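 as to AC50: differentiated human HepaRG liver cells in serum-free induction medium; FMO3 transcript by TaqMan qRT-PCR normalized to ACTB GAPDH and POLR2A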
# In short: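 HepaRG, 48 h exposure, 8-pt half-log series from 100 uM, 0.5% DMSO vehicle, duplicates; FMO3 transcript by Fluidigm TaqMan qRT-PCR, housekeeping-normalized; gain/loss fit vs DMSO.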
# [9] = read-out: Cytochrome P450 (CYP1A1), CYP1A1 (gene 1543); assay: LTEA_HepaRG_CYP1A1: Life Technologies and Expression Analysis (LTEA) Assay for Cytochrome P450 (CYP1A1) using HepaRG (AID 2283454); settings: mRNA level, 48 h; actives raise or lower the signal
# In short: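 Induction of CYP1A1 mRNA in a human hepatic cell line was measured 48 h after dosing, with 1 mM phenobarbital as induction positive control and 0.5% DMSO vehicle as baseline for bidirectional curve fitting.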
# [10] = read-out: CFLAR gene, CFLAR (gene 8837); assay: LTEA_HepaRG_CFLAR: Life Technologies and Expression Analysis (LTEA) Assay for CFLAR gene using HepaRG (AID 2283455); settings: mRNA level, 48 h; actives raise or lower the signal
# In short: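 Differentiated HepaRG cells in serum-free induction medium were exposed 48 h in duplicate to eight half-log concentrations up to 100 uM in 0.5% DMSO; mRNA measured by TaqMan qRT-PCR, normalized to ACTB, GAPDH, POLR2A; bidirectional fitting versus DMSO.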
# Chain of Fatty acid synthase (Homo sapiens) (P49327 whole entry, looked up): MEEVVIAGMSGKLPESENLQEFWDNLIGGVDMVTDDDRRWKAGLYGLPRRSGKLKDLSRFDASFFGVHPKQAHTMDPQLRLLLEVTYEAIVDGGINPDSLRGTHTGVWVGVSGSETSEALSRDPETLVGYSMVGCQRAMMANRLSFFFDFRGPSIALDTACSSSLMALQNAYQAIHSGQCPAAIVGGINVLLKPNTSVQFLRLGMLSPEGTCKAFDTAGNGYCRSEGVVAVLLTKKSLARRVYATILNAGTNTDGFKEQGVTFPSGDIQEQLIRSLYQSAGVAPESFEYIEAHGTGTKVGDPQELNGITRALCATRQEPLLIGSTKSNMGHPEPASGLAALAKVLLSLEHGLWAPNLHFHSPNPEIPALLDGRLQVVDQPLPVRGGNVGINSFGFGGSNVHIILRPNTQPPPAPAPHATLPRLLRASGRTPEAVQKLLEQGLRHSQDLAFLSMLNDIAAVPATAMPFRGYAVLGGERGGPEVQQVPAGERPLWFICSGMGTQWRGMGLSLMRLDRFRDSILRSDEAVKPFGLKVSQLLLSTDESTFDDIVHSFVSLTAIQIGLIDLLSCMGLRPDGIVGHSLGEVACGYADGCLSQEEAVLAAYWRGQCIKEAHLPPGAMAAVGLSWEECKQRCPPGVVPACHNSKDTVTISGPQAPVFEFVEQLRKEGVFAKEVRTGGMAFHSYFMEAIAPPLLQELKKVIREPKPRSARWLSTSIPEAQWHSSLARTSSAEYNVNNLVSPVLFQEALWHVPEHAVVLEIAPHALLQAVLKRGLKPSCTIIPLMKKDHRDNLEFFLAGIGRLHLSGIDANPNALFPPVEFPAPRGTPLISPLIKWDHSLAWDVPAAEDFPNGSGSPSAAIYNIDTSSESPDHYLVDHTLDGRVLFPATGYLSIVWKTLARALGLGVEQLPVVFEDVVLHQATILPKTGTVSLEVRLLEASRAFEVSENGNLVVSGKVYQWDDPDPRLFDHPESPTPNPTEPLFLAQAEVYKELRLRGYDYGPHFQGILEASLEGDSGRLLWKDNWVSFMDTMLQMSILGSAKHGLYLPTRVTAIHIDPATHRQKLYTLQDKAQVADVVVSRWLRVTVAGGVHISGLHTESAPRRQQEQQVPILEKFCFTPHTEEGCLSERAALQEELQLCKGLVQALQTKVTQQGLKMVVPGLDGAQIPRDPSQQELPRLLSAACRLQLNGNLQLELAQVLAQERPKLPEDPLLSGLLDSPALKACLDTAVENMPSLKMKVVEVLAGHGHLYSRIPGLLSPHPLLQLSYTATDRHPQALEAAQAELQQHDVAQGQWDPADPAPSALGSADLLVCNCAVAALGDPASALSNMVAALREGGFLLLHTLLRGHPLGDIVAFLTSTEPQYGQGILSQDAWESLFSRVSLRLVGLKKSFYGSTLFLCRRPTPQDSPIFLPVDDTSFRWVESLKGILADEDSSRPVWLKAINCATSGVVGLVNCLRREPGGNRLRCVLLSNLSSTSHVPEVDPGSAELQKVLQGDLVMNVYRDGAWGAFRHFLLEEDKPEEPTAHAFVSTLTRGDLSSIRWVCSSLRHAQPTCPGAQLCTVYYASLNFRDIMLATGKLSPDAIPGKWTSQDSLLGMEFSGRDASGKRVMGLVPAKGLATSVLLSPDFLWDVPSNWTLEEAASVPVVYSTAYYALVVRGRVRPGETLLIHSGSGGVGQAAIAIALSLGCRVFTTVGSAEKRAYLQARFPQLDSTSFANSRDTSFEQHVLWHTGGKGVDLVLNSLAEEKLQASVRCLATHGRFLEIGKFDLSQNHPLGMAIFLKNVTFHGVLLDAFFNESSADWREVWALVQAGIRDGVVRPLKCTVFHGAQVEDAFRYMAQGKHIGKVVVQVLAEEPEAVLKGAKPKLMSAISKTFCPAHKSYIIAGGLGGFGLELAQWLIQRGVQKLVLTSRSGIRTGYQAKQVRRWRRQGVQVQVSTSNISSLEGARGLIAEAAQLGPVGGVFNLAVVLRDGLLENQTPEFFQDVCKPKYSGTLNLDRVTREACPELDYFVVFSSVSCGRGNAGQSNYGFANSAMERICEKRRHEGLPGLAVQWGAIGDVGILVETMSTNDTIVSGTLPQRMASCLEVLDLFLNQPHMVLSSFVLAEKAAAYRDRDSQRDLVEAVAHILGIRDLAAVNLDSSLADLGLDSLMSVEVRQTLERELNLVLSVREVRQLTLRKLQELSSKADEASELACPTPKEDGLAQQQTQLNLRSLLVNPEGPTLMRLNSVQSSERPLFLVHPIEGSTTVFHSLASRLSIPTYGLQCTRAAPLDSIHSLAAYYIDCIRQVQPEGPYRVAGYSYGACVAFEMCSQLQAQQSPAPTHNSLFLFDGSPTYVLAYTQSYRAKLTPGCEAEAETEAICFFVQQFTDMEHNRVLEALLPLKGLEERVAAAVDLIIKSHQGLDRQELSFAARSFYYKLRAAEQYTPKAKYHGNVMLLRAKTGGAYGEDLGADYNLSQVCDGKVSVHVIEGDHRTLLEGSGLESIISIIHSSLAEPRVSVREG
SMILES,outcome [1],outcome [2],outcome [3],outcome [4],outcome [5],outcome [6],outcome [7],outcome [8],AC50 [9],outcome [10],AC50 [3],AC50 [5],AC50 [6],AC50 [8],AC50 [10],outcome [9],AC50 [1],AC50 [7],AC50 [4]
N#Cc1ccc(N(CC(N)=O)CC(F)(F)F)cc1C(F)(F)F,inactive,inactive,inactive,inactive,inactive,inactive,inactive,inactive,50 µM (active),inactive,,,,,,,,,
CCOCCOC(C)=O,inactive,inactive,inactive,inactive,inactive,inactive,inactive,inactive,50 µM (active),inactive,,,,,,,,,
CCCCCCCCCC[N+](C)(C)CCCCCCCCCC,,inactive,,inactive,,,inactive,,22.9 µM (active),,42.7 µM (active),88.2 µM (active),50 µM (active),79.4 µM (active),76.5 µM (active),,,,
Cc1cccc(C)c1N,inactive,inactive,inactive,inactive,inactive,inactive,inactive,inactive,51.8 µM (active),inactive,,,,,,,,,
Cc1cc(O)ccc1Cl,inactive,inactive,inactive,,inactive,inactive,inactive,inactive,,inactive,,,,,,inactive,,,
Cc1cc2c3c(c1)C(c1ccccc1)=N[C@@H](NC(=O)c1ccncc1)C(=O)N3CC2,,inactive,,inactive,,inactive,inactive,,24.4 µM (active),inactive,50 µM (active),50 µM (active),,81.8 µM (active),,,28.1 µM (active),,
C[C@]12CCC(=O)C=C1CC[C@@H]1[C@@H]2CC[C@]2(C)C(=O)CC[C@@H]12,,inactive,,,inactive,inactive,inactive,inactive,,inactive,82.7 µM (active),,,,,inactive,0.271 µM (active),,
CN(C)CCO,,inactive,inactive,inactive,inactive,inactive,inactive,inactive,,inactive,,,,,,inactive,,,
CCC(C)(CC)c1cc(NC(=O)c2c(OC)cccc2OC)on1,inactive,inactive,,inactive,inactive,inactive,inactive,inactive,10.2 µM (active),inactive,33.8 µM (active),,,,,,,,
CCOP(=S)(OCC)SCSC(C)(C)C,inactive,inactive,inactive,inactive,inactive,inactive,inactive,inactive,,inactive,,,,,,inactive,,,
O=S(=O)(O)C(F)(F)C(F)(F)C(F)(F)C(F)(F)F,,inactive,inactive,inactive,inactive,inactive,inactive,inactive,,inactive,,,,,,inactive,,,
Clc1ccc(C(c2ccccc2Cl)C(Cl)(Cl)Cl)cc1 (stereo unspecified),inactive,inactive,,,inactive,inactive,,,20 µM (active),inactive,50 µM (active),,,74.6 µM (active),,,,19.3 µM (active),
CCC(=O)O[C@H]1CC[C@H]2[C@@H]3CCC4=CC(=O)CC[C@]4(C)[C@H]3CC[C@]12C,,inactive,inactive,inactive,inactive,inactive,inactive,inactive,13.1 µM (active),inactive,,,,,,,2.65 µM (active),,
COS(=O)(=O)OC,,inactive,inactive,inactive,inactive,inactive,inactive,inactive,25.5 µM (active),inactive,,,,,,,,,
NS(=O)(=O)C(F)(F)C(F)(F)C(F)(F)C(F)(F)C(F)(F)C(F)(F)C(F)(F)C(F)(F)F,inactive,inactive,,inactive,,,,,13.8 µM (active),,12.9 µM (active),1.8 µM (active),50 µM (active),11.8 µM (active),7.67 µM (active),,,9.12 µM (active),
CC#Cc1cc(C)nc(Nc2ccccc2)n1,inactive,inactive,,inactive,,,inactive,,13.8 µM (active),inactive,1.83 µM (active),80.1 µM (active),13.3 µM (active),21.8 µM (active),,,,,
Oc1ccc(Cl)cc1Cl,inactive,inactive,inactive,inactive,,inactive,inactive,inactive,,inactive,,,,,,inactive,,,
Cc1ccccc1CO[C@@H]1C[C@@]2(C(C)C)CC[C@]1(C)O2,inactive,inactive,inactive,inactive,inactive,inactive,inactive,inactive,44.4 µM (active),inactive,,,,,,,,,
O=C(NC(=O)c1cc(F)c(F)cc1Cl)Nc1cc(F)ccc1N1CCC(C(=O)O)CC1,,inactive,inactive,inactive,inactive,inactive,inactive,inactive,25 µM (active),inactive,,,,,,,,,
Cc1ccc(O)c(C)c1,inactive,inactive,inactive,inactive,inactive,inactive,inactive,inactive,,inactive,,,,,,inactive,,,
Cc1cc(-c2ccc(N)c(C)c2)ccc1N,,inactive,,inactive,inactive,inactive,inactive,,20.3 µM (active),inactive,25.1 µM (active),,,25.1 µM (active),,,2.96 µM (active) and 31.1 µM (active),,
CCSC(=O)N(CC)C1CCCCC1,inactive,inactive,inactive,inactive,inactive,inactive,inactive,inactive,,inactive,,,,,,inactive,,,
Nc1ccc(-c2ccc(N)cc2)cc1,,inactive,inactive,inactive,inactive,inactive,inactive,inactive,50 µM (active),inactive,,,,,,,15.2 µM (active),,
O=C(NC(=O)c1c(F)cccc1F)Nc1cc(Cl)c(OC(F)(F)C(F)F)c(Cl)c1,inactive,inactive,,inactive,inactive,inactive,inactive,,3.34 µM (active),inactive,50 µM (active),,,50 µM (active),,,,,
ClC1=C(Cl)[C@]2(Cl)[C@@H]3[C@H]4C[C@H]([C@@H]5O[C@H]45)[C@@H]3[C@@]1(Cl)C2(Cl)Cl,,inactive,,,inactive,inactive,,,,inactive,87.6 µM (active),,,50 µM (active),,inactive,3 µM (active),13.3 µM (active),
c1cc2ccc3cccc4ccc(c1)c2c34,,inactive,inactive,,inactive,inactive,inactive,inactive,24.3 µM (active),inactive,,,,,,,13.9 µM (active),,5 µM (active)
C[C@]12CCC(=O)C=C1CC[C@@H]1[C@@H]2CC[C@@]2(C)[C@H]1CC[C@]2(C)O,inactive,inactive,,inactive,,inactive,inactive,,,inactive,66.1 µM (active),79.9 µM (active),,66 µM (active),,inactive,,,
CC1=C2C[C@H]3[C@@H](CC=C4C[C@@H](O)CC[C@@]43C)[C@@H]2CC[C@]12O[C@@H]1C[C@H](C)CN[C@H]1[C@H]2C,,inactive,inactive,inactive,inactive,inactive,inactive,inactive,34.3 µM (active),inactive,,,,,,,,,
CN(C)c1nc(=O)n(C2CCCCC2)c(=O)n1C,,inactive,inactive,inactive,inactive,inactive,inactive,inactive,50 µM (active),inactive,,,,,,,,,
CCNc1nc(NC(C)C)nc(SC)n1,inactive,inactive,,,inactive,inactive,inactive,,19.8 µM (active),inactive,,,,50 µM (active),,,,,
